According to PubChem BioAssay AID1259422 (The Scripps Research Institute Molecular Screening Center, 2018):
Screen size: about 640,000 compounds; about 9,300 (1.5%) were called active. This is one part of a sample in which actives are shown more often than they occur. Cut-off read from the data, not from the text of the source: active = inhibition above about 32%; inactive = the rest.

Assay: TEAD-YAP interaction inhibition, primary screen, TEAD-YAP interaction inhibitor project, luminescence, HEK-TIYL cells (AID 1259422);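 note: 0% = median of test compound wells and 100% = reference inhibitor wells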
Details: TEAD-Gal4/YAP UAS-luciferase luminescence, at 9.12 µM, stronger effect = higher value

| Compound | inhibition |
| --- | --- |
| Cc1c(/C=N\Nc2ccc([N+](=O)[O-])cc2)c2ccccc2n1C | 12.8% (inactive) |
| COc1ccccc1NC(=O)CSc1n[nH]c(C)n1 | 5.98% (inactive) |
| CC(=O)c1ccc(NC(=O)CN2C(=O)C3C4CCC(C4)C3C2=O)cc1 (configuration not stated) | -12% (inactive) |
| N#Cc1cnn(-c2nc3ccccc3[nH]2)c1N | -4.74% (inactive) |
| COc1ccc(C(=O)CSc2n[nH]c(C)n2)cc1 | -4.7% (inactive) |
| COc1cc(C(=O)NC(=S)Nc2ccccc2O)cc(OC)c1OC | 12% (inactive) |
| COc1ccc(N2C(=O)CSC2c2ccc(C)cc2)cc1 (configuration not stated) | 1.91% (inactive) |
| CC(=O)Nc1ccc(N2C(=O)c3ccc4c5c(ccc(c35)C2=O)C(=O)N(c2ccc(NC(C)=O)cc2)C4=O)cc1 | 5.3% (inactive) |
| C=CCN(CC=C)C(=O)CSc1nnc2c3ccccc3n(C)c2n1 | -18.1% (inactive) |
| COc1cccc(/C=N/NC(=O)CC23CC4CC(CC(C4)C2)C3)c1O | 69.8% (active) |
| CC(Oc1ccc(Cl)cc1Cl)C(=O)Nc1ccc(C(=O)O)cc1 (configuration not stated) | 11.5% (inactive) |
| Cc1ccc(-n2ncc(C(=O)O)c2-n2cccc2)cc1 | 1.07% (inactive) |
| O=[N+]([O-])c1ccc(-c2csnn2)cc1 | -3.36% (inactive) |
| N#Cc1c(NC(=O)c2cc([N+](=O)[O-])ccc2Cl)sc2c1CCC2 | 32.6% (active) |
| COc1ccc(-c2nc3ncnc(NCCc4ccc(O)cc4)c3[nH]2)cn1 | 58.2% (active) |
| O=C(NC(=O)c1ccccn1)NC(c1ccccc1)c1ccccc1 | -3.05% (inactive) |
| CCOc1ccc(Cc2c(Cl)nc(SC)nc2N(CC)CC)cc1 | 2.33% (inactive) |
| O=C(O)c1ccc(-n2cccc2)cc1O | 32.4% (active) |
| Cc1ccc2c(c1)CN(CCC(=O)NCC(C)(C)CO)CC(C)O2 (configuration not stated) | 5.33% (inactive) |
| COc1ccc(/C=C2N=C(/C=C/c3ccc(Cl)cc3Cl)OC\2=O)cc1OC(C)=O | -1.28% (inactive) |
| Cc1ccc(-c2cc(C(=O)OCC(C)C)c3cccc(C)c3n2)cc1 | 3.59% (inactive) |
| CCOC(=O)CSc1ccc(C(=O)N2CCN(c3ccccc3OC)CC2)cc1[N+](=O)[O-] | 3.32% (inactive) |
| CCN(CC)CCNC(=O)c1ccc(Nc2cc(Nc3ccccc3C(=O)NC)c(C(F)(F)F)cn2)c(C)c1 | 84.7% (active) |
| C/C(=N\NC(=O)c1nnn(-c2nonc2N)c1C)c1ccc(Cl)c(Cl)c1 | -6.68% (inactive) |
| CCCC(=O)Nc1nc2ccc(S(=O)(=O)N(C)C)cc2s1 | -15.2% (inactive) |
| Cc1cccnc1NC(=S)NC(=O)c1cc2ccccc2o1 | -26.1% (inactive) |
| CN(C)c1nc(N)nc(CSc2ccccn2)n1 | -4.14% (inactive) |
